Results filed as inconclusive are left out. Active and inactive are the calls of the source. Calls come from the whole dose curve; as a rule, active = well fitted activation curve with a large enough effect in the signal ratio in the repeat runs (not every such curve was filed as active); inconclusive = weak or mixed curves, or effect the other way; inactive = no such curve, though single readings can be large or run the other way; the % refers to the signal ratio.
target: Peroxisome proliferator-activated receptor gamma (Homo sapiens) (UniProt P37231); test: qHTS assay to identify small molecule agonists of the peroxisome proliferator-activated receptor gamma (PPARg) signaling pathway (AID 743094); settings: HEK293H PPARg-UAS-bla, beta-lactamase FRET ratio, 17 h; series mostly up to 57 µM; activation: at the top concentration
Text: U.S. Tox21 Program National Center for Advancing Translational Sciences [NCATS] NIH Chemical Genomics Center [NCGC] U.S. Environmental Protection Agency [EPA] National Institutes of Environmental Health Sciences [NIEHS] National Toxicology Program [NTP] U.S. Food and Drug Administration [FDA] Tox21 Assay Overview: The peroxisome proliferator-activated receptors (PPARs) are lipid-activated transcription factors of the nuclear receptor superfamily with three distinct subtypes namely PPAR alpha, PPAR delta (also called PPAR beta) and PPAR gamma (PPARg). All these subtypes heterodimerize with Retinoid X receptor (RXR) and these heterodimers regulate transcription of various genes. PPAR-gamma receptor (glitazone receptor) is involved in the regulation of glucose and lipid metabolism. To identify the compounds that activate PPAR-gamma signaling, GeneBLAzer PPAR gamma UAS-bla HEK293H cell line (Invitrogen, Carlsbad, CA, USA) containing a beta-lactamase reporter gene under control of the control of an upstream activator sequence (UAS) stably integrated into HEK293H cells was used to screen Tox21 compound library.
Tox21 Assay Protocol Summary: PPARg-bla cells were dispensed at 3000 cells/6uL/well in 1536-well black wall/clear bottom plates using a Multidrop Combi (Thermo Fisher Scientific, Waltham, MA) dispenser. After the assay plates were incubated at 37C and 5% CO2 for 5 h, 23 nL of compounds dissolved in DMSO, positive controls or DMSO only was transferred to the assay plate by a Pintool station (Kalypsys, San Diego, CA). The assay plates were incubated at 37C for 17 h. After 1 uL of LiveBLAzerTM B/G FRET substrate was added using a Bioraptr Flying Reagent Dispenser (FRD) workstation (Beckman Coulter, Indianapolis, IN, USA), the plates were incubated at room temperature for 1 h, and fluorescence intensity was measured by an Envision plate reader (PerkinElmer, Shelton, CT).
% is set by controls: 0 for no effect and ±100 for the full control effect; potency is the fitted concentration of half-maximal effect.

Sequence of Peroxisome proliferator-activated receptor gamma (Homo sapiens) (P37231 whole entry, looked up): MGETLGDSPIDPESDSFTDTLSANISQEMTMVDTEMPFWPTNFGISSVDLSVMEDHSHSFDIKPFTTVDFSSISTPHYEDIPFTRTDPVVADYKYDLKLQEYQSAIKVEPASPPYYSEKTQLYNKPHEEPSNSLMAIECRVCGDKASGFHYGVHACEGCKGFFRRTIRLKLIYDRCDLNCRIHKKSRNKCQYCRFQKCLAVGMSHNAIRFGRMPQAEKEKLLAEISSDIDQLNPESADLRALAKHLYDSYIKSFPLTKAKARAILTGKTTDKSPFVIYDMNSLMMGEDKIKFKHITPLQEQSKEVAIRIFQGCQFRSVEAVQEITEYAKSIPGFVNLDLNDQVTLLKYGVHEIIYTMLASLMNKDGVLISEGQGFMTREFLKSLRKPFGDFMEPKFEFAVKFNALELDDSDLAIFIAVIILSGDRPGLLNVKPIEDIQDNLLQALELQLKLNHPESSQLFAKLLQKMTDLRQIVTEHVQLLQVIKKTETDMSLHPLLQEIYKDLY

| SMILES | Potency | activation |
| --- | --- | --- |
| c1ccc2cc3c(ccc4ccccc43)cc2c1 | inactive |  |
| CC(C)CCOC(=O)c1ccc(N(C)C)cc1 |  | 0.478% (inactive) |
| CC(=O)OCC1=C(C(=O)O)N2C(=O)[C@@H](NC(=O)Cc3cccs3)[C@H]2SC1 |  | 0.808% (inactive) |
| NC12CC3CC(CC(C3)C1)C2 |  | 1.26% (inactive) |
| CC(C)(C)c1ccc(O)c(C(C)(C)C)c1 | inactive |  |
| Cc1scc2c1N(C(=O)CN1CCN(C)CC1)c1ccccc1NC2=O |  | 0.125% (inactive) |
| CC(=O)C1=C(C)[C@@H]2C[C@@]3(C1)[C@H](C)CC[C@H]3C2(C)C | inactive |  |
| CC(C)(O)CCC(C)(C)O |  | -0.588% [at 78.9 µM] (inactive) |
| O=C(O)c1cccc(C(=O)O)c1 | inactive |  |
| CC(C)(C)NCC(O)c1cc(O)cc(O)c1 (stereo not given) |  | -2.25% (inactive) |
| O=Nc1ccc(Nc2ccccc2)cc1 | 15.5 µM (active) |  |
| Cc1cc(C(C)(C)C)c(O)c(C(C)(C)C)c1 | inactive |  |
| O=C(O)c1cc(Cl)cc(Cl)c1 |  | 1.84% (inactive) |
| COc1cc(C(=S)N2CCOCC2)ccc1O |  | -2.31% (inactive) |
| CN1C(=O)c2ccc([N+](=O)[O-])cc2C1=O |  | 0.153% (inactive) |
| Nc1cc(S(=O)(=O)O)cc2cc(S(=O)(=O)O)cc(O)c12 |  | 5.2% (inactive) |
| CCCCCC(=O)O[C@]1(C(C)=O)CC[C@H]2[C@@H]3CCC4=CC(=O)CC[C@]4(C)[C@H]3CC[C@@]21C |  | -1.57% (inactive) |
| CC(=O)OCCOCCOCCOC(C)=O | inactive |  |
| CCCCOCCOC(=O)c1ccccc1C(=O)OCCOCCCC | inactive |  |
| CC1COC(=O)O1 (stereo not given) | inactive |  |

| SMILES | Potency | activation |
| --- | --- | --- |
| CCn1cc(C(=O)O)c(=O)c2cc(F)c(N3CCNC(C)C3)c(F)c21 (stereo not given) | inactive |  |
| Nc1nc2ccccc2[nH]1 | inactive |  |
| NNCCc1ccccc1 | inactive |  |
| CCC[C@H](N[C@@H](C)C(=O)N1[C@H](C(=O)O)C[C@@H]2CCCC[C@@H]21)C(=O)OCC |  | -5.17% (inactive) |
| CO[Si](OC)(OC)c1ccccc1 |  | 0.417% (inactive) |
| CC1COc2c(N3CCN(C)CC3)c(F)cc3c(=O)c(C(=O)O)cn1c23 (stereo not given) |  | 5.96% (inactive) |
| Cc1ccc(-c2cc(C(F)(F)F)nn2-c2ccc(S(N)(=O)=O)cc2)cc1 | inactive |  |
| CCCCC/C=C/CC1CC(=O)OC1=O (stereo not given) |  | 2.87% (inactive) |
| Oc1ccc(Cl)cc1Cc1cc(Cl)ccc1O | inactive |  |
| O=C(O)c1cn(-c2ccc(F)cc2)c2cc(N3CCNCC3)c(F)cc2c1=O |  | -0.909% (inactive) |
| CC(COc1ccccc1)N(CCCl)Cc1ccccc1 (stereo not given) | inactive |  |
| CNC1(C)C2CCC(C2)C1(C)C (stereo not given) |  | -0.807% (inactive) |
| COC(c1ccccc1)(c1ccccc1)[C@H](Oc1nc(C)cc(C)n1)C(=O)O |  | -0.0591% (inactive) |
| CCc1cc(C(C)(C)C)c(O)c(C(C)(C)C)c1 | inactive |  |
| NC(Cc1ccc(Cl)cc1)C(=O)O (stereo not given) |  | 5.72% (inactive) |
| NC(=Nc1ccccc1)Nc1ccccc1 |  | 3.73% (inactive) |
| OCCOCCN1CCN(C(c2ccccc2)c2ccc(Cl)cc2)CC1 (stereo not given) |  | -12.7% (inactive) |
| CCc1ccc(C(c2ccc(CC)cc2)C(Cl)Cl)cc1 | inactive |  |
| CC(C)C(=O)c1c(C(C)C)nn2ccccc12 |  | 2.3% (inactive) |
| Clc1ccc2c(c1)C(N1CCNCC1)=Nc1ccccc1O2 | inactive |  |

Reference: PubChem BioAssay (Tox21)
